According to PubChem BioAssay AID686979 (National Center for Advancing Translational Sciences (NCATS), 2013):
“And” between values parts separate entries of the source, which are not always exact repeats. Equal values may be shown once. About 50,000 (12%) of roughly 420,000 compounds were called active. About 26% were inconclusive and are not listed. The full list was thinned out, with actives kept by preference. Unmarked numbers belong to inactive results. Calls follow the shape of the dose curve; as a rule, active = well fitted inhibition curve with a large enough effect; inconclusive = small, poorly fitted or top-dose-only effect; inactive = flat fitted curve, though single readings scatter.

assay: qHTS for Inhibitors of human tyrosyl-DNA phosphodiesterase 1 (TDP1): qHTS in cells in presence of CPT; settings: chicken DT40 Tdp1-/-;hTDP1 cells + 20 nM CPT, ATP luminescence, 48 h; series mostly up to 46.2 µM; activity change, negative = growth inhibition: at the top concentration; also: nearly all actives have a fitted effect of over 55% in size
From the text: Human tyrosyl-DNA phosphodiesterase 1 (TDP1) is a novel repair gene, and we propose to use it as a new target for anticancer drug development. TDP1 is not an essential protein, but under treatment with topoisomerase I poison (camptothecin: CPT), TDP1 works as a critical factor for cell survival. To directly identify novel TDP1 inhibitors active in a cellular environment, we have knocked-out the Tdp1 gene in chicken DT40 cells (Tdp1-/-) and generated a complemented counterpart cells that contains a stable transfection of the human TDP1 gene (Tdp1-/-;hTDP1 cells). For the primary screen, Tdp1-/-;hTDP1 cells will be exposed to small molecules in the presence or absence of CPT, and their growth kinetics will be evaluated after 48 hours by measuring ATP activity. […] The hit compounds will then be evaluated in the presence or absence of CPT using Tdp1-/- cells. […] In tertiary assays, biochemical gel-based assays will be used to assess whether the hit compounds specifically target TDP1. To this end, we have screened this cell line against the MLSMR in two primary screens. In one screen we add CPT and in the other we screen in the absence of CPT; this AID represents the screen where CPT was present. NIH Chemical Genomics Center [NCGC] NIH Molecular Libraries Probe Centers Network [MLPCN] MLPCN Grant: MH095538 Assay Submitter (PI): Yves Pommier, NCI
DT40-hTDP1 cells with 20 nM Camptothecin (add 20 microL of 1 mM CPT stock in 1 L of cell culture medium) were dispensed at 400 cells/5microL/well in tissue culture treated 1536-well white wall/solid bottom assay plates (Greiner Bio-One North America, NC, U.S.A.) using a Multidrop Combi 8 channel dispenser (Thermo Fisher, Waltham, MA, USA). 23 nL compounds and controls were transferred using the pin tool (Kalypsys, San Diego, CA, USA) to the assay plates. The assay plates were then incubated at 37 masculineC for a minimum 48 hr. Three microL of Cell Titer Glo solution was added to the plates and incubated at RT in dark for 30 min. Luminescence was read using ViewLux (Perkin Elmer) with 1 sec exposure slow speed, high gain and 2x binning.
% is scaled to controls: 0 for no effect and ±100 for the full control effect; potency is read from the fitted curve at half-maximal effect.

Row | SMILES | activity change, negative = growth inhibition [%] | Potency
1 | COC(=O)c1cnc(Nc2cc(C)ccc2OC)c2ccccc12 | 1.61 | 
2 | COc1cccc(NC(=O)NCc2ccc(F)cc2)c1 | 5.46 | 
3 | O=C(COc1ccccc1F)Nc1nc(-c2ccccn2)cs1 |  | 5.17 µM (active)
4 | Cc1csc(NC(=S)Nc2cccc(Cl)c2)n1 |  | 1.64 µM (active)
5 | O=C(O)CCC(=O)Nc1ccc(OCC2CCCO2)cc1 (stereo not drawn) | 19.8 | 
6 | CN(C)N=Nc1ccc2nc[nH]c2c1 | -13.5 | 
7 | Cc1ccc(CSCCNC(=O)CN(c2ccc(F)cc2)S(C)(=O)=O)cc1 | -6.25 | 
8 | CC(C)(C)c1ccc(C(=O)NCCC(=O)NCc2ccco2)cc1 | -27.3 | 
9 | CSCCC(=O)N1CCCC(CNC(=O)c2ccccc2Cl)C1 (stereo not drawn) | -2.68 | 
10 | Cc1ccc(C)n1NC(=O)c1ccc([N+](=O)[O-])cc1 | 14.1 | 
11 | CC(=O)c1ccc(N2CCN(CC(=O)Nc3ccccc3N3CCOCC3)CC2)cc1 |  | 14.6 µM (active)
12 | CCOC(=O)c1sc(=NC(=O)c2ccc(Br)cc2)n(C)c1C | 3.17 | 
13 | Cn1cccc1/C=N/NC(=O)CNc1cccc2ccccc12 | 4.64 | 
14 | COCCn1cnc2c1c(=O)n(Cc1ccc(Br)cc1)c(=O)n2Cc1ccccc1 | 0.0958 | 
15 | COc1cccc(-c2cc3nc4c(c(N5CCC6(CC5)OCCO6)n3n2)CCCC4)c1 |  | 23.1 µM (active)
16 | OC(COc1cccc2ccccc12)CN1CCN(c2ccccn2)CC1 (stereo not drawn) | -29.9 | 
17 | CC1CCCC(NC(=O)COC(=O)c2ccccc2C(=O)N(C)C2CCCCC2)C1C (stereo not drawn) |  | 23.1 µM (active)
18 | O=C(O)c1c(NC(=O)N2CCCC2)sc2c1CCCC2 | -4.88 | 
19 | Cc1ccc(NC(=O)CN(C)Cc2ccc(F)cc2)c([N+](=O)[O-])c1 | -19.4 | 
20 | NS(=O)(=O)c1cccnc1Nc1cccc(Cl)c1 | -0.722 | 
21 | COc1ccc(NC(=O)C(c2ccccc2)N2Cc3ccccc3C2=O)cc1 (stereo not drawn) | -17.9 | 
22 | CC(=O)Nc1ccc(NC(=O)CSc2nnc(COc3ccccc3C)n2CC2CCCO2)cc1 (stereo not drawn) | -5.96 | 
23 | Cc1ccccc1-c1cc(C(=O)NCC2CC2)n(CC2CC(c3cccnc3)=NO2)n1 (stereo not drawn) | 0.873 | 
24 | Cc1sc2nc(SCC(N)=O)n(C)c(=O)c2c1C | -16.3 | 
25 | COc1ccc(NC(=O)CN(C)C(=O)CNC(=O)C2CCCCC2)cc1 | 4.05 | 
26 | COc1ccccc1-c1sc2ccccc2c1-c1ccc(C(C)=O)cc1 | -23 | 

Row | SMILES | activity change, negative = growth inhibition [%] | Potency
27 | O=CNc1cc(-c2ccc(C(=O)N3CCOCC3)cc2)cn2c(-c3ccc(F)cc3)cnc12 |  | 20.6 µM (active)
28 | O=C(c1ccc2c(c1)N(Cc1ccccc1)C(=O)c1ccccc1S2(=O)=O)N1CCC(Cc2ccccc2)CC1 |  | 8.2 µM (active)
29 | CCc1cc(C(=O)Nc2nnc(C3CC3)s2)sc1C | -2.49 | 
30 | CCC(Cc1ccccc1)NC(=O)C1CCCCC1 (stereo not drawn) | -15.5 | 
31 | CCC(C(=O)N1CCN(S(=O)(=O)c2sc(C(=O)O)c(C)c2C(=O)O)CC1)c1ccccc1 (stereo not drawn) | -4.51 | 
32 | C=CCn1c(=N)n(CC(O)COc2ccc(OC)cc2)c2ccccc21 (stereo not drawn) |  | 16.4 µM (active)
33 | Cc1ccc(C(=O)C[n+]2cc(-c3ccccc3)n3c2CCCCC3)cc1 |  | 5.62 µM (active) and 1.64 µM (active)
34 | COc1cc(OC)c(C(=O)NCc2ccc3c(c2)OCO3)cc1OC | 24.6 | 
35 | COc1ccc(Cl)cc1NS(=O)(=O)c1cccc(C(=O)NC2CCC(O)CC2)c1 (stereo not drawn) | 1.8 | 
36 | O=C(NN=Cc1ccc2c(c1)CCC2)c1ccccc1O | -23 | 
37 | COc1ccc(-c2[nH]c3c(c2-c2c(-n4cccc4)n(C)c(=O)n(C)c2=O)c(=O)n(C)c(=O)n3C)cc1 | -19.5 | 
38 | Cc1nccn1CCC1CCCCN1C(=O)CCc1nnc(-c2ccsc2)o1 (stereo not drawn) | -0.241 | 
39 | COCc1cccc(-c2csc(C(O)c3ccc(F)cc3)n2)c1 (stereo not drawn) |  | 16.4 µM (active)
40 | CN(CCC(=O)Nc1cc(S(=O)(=O)N(C)C)ccc1Cl)CC(=O)Nc1ccc(F)cc1 | 5.34 | 
41 | CCc1ccccc1N1C(=O)CN(S(=O)(=O)CC)CC1(C)C(=O)NC1CCCCC1 (stereo not drawn) | -16.5 | 
42 | CCCCNC(=O)C1CCCNC1=O (stereo not drawn) | -27.3 | 
43 | O=C(Cn1c(=O)n(-c2ccc(F)cc2)c(=O)c2sc3ccccc3c21)NC1CCCC1 | -6.01 | 
44 | CC1(C)Cc2c(sc3nc4n(c(=N)c23)CCCCC4)CO1 | -7.87 | 
45 | CS(=O)(=O)N(Cc1ccccc1Cl)c1ccc(C(=O)NCc2cccnc2)cc1 |  | 23.1 µM (active)
46 | CCN(CCCNC(=O)CCn1c(=O)[nH]c2ccsc2c1=O)c1ccccc1 | 6.83 | 
47 | COc1ccc(C)cc1NC(=S)N1CCOCC1 | 4.73 | 
48 | Cc1cccc(NC(=O)c2ccc([N+](=O)[O-])o2)c1 |  | 16.4 µM (active)
49 | O=C(NCCc1ccccc1)C(=O)NCC(c1ccco1)S(=O)(=O)c1ccccc1 (stereo not drawn) | -27.8 | 
50 | CC(C)c1nc(SCC(=O)Nc2cccc(C(=O)O)c2)c2c3c(sc2n1)CCCC3 | -9.85 | 
51 | CCOc1ccc(Nc2oc(/C=C/c3ccc(F)cc3)nc2C#N)cc1 | -22.1 | 
52 | CCOC(=O)N1CCc2c(sc3c2C(=O)NC(c2ccccc2F)N3)C1 (stereo not drawn) |  | 20.6 µM (active)

Row | SMILES | activity change, negative = growth inhibition [%] | Potency
53 | Cc1cc(-c2n[nH]c(=S)n2-c2ccc(C)c(C)c2)no1 | -11.6 | 
54 | CCN1CCN(C(=O)Cn2nc(C)n3c(cc4c(OC)cccc43)c2=O)CC1 | -1.1 | 
55 | O=C1CC(c2ccccc2)C(=O)N1c1cccc(O)c1 (stereo not drawn) | -14.8 | 
56 | COc1ccc(-c2nn3c(-c4ccc(OC)cc4)nnc3c3ccccc23)cc1 | -23.6 | 
57 | CCC(CC)C(=O)N1CC(=O)Nc2ccc(Br)cc2C1c1ccccc1 (stereo not drawn) |  | 23.1 µM (active)
58 | COc1ccccc1-n1ccnc(SCC(=O)NC2CCCCC2)c1=O | -22.8 | 
59 | C=CCOc1nc2c(c(=O)n(C)c(=O)n2C)n1Cc1ccc(Cl)cc1Cl |  | 18.4 µM (active)
60 | COc1ccc2nc(C)cc(Nc3cccc(C(=O)O)c3)c2c1 | -14 | 
61 | COC(=O)c1c(NC(=O)C(=O)N2CCCCC2)sc2c1CC(C)(C)OC2 | -21.8 | 
62 | O=C(Oc1c(-c2ccco2)oc2ccccc2c1=O)c1cccnc1 |  | 16.4 µM (active)
63 | COc1cccc(OC)c1C(=O)N1CCN(Cc2ccccc2F)CC1 | -3.78 | 
64 | CC(=O)N1CCC2(CCCN(Cc3ccc(C#N)cc3)C2)CC1 | 5.78 | 
65 | CSc1n[nH]c(=S)n1N | -2.16 | 
66 | COCCN(C(=O)CC1CCCCC1)c1c(N)n(CC(C)C)c(=O)[nH]c1=O | -7.04 | 
67 | COc1ccc(NC(=O)c2cc(-c3ccc(C)cc3)on2)cc1 | 9.84 | 
68 | Cc1ccc(C23CC4CC(CC(C(=O)NCC(=O)O)(C4)C2)C3)cc1 | -0.354 | 
69 | Cc1cccc(C(=O)NCCCN(C)CCCNC(=O)c2cccc(C)c2)c1 | 2 | 
70 | O=C1OC(OC(=O)c2ccccc2Br)C(N2CCOCC2)=C1Cl (stereo not drawn) | -21.2 | 
71 | CCCOC1CCCN(Cc2cn(C)nc2-c2ccccc2F)C1 (stereo not drawn) | 17 | 
72 | COc1ccc(C(=O)COC(=O)C(O)c2ccccc2)c(OC)c1 (stereo not drawn) | 16.3 | 
73 | CCOC(=O)c1cnn2c(SC)ncnc12 | -17.6 | 
74 | COc1cc(C(C)=O)ccc1OC(=O)CN1C(=O)c2ccccc2C1=O | 10.9 | 
75 | O=c1[nH]c2ccc(S(=O)(=O)N3CCCC3)cc2[nH]1 | -16.4 | 
76 | CCc1nc2c(OCc3ccc(C(=O)OC)cc3)cccn2c1N(C)C(=O)C(C)C |  | 20.6 µM (active)
77 | CCN(CC)S(=O)(=O)c1cccc(C(=O)Nc2ccccc2)c1 |  | 20.6 µM (active)
78 | CCOC(=O)C1CCC(CN(Cc2ccc(OC)cc2)S(=O)(=O)c2ccc(F)c(C(=O)Nc3cc(C)ccc3C)c2)CC1 (stereo not drawn) | -12.5 | 

Row | SMILES | activity change, negative = growth inhibition [%] | Potency
79 | Cc1ccc(OCCNC(=O)CCNS(=O)(=O)c2ccc(Br)cc2)cc1 | -29.3 | 
80 | COc1ccc2c(c1)N(C)/C(=C1/SC(=S)N(NC(C)=O)C1=O)S2 | -12.3 | 
81 | O=C(CSc1nnc(CNC(=O)c2ccc(F)cc2)o1)Nc1ccc2c(c1)OCO2 | -15.9 | 
82 | CCc1cc2c(=O)n(-c3ccccc3)c(SCC(=O)O)nc2s1 | 7.25 | 
83 | Cc1onc(C(=O)Nc2ccc3c(c2)OCO3)c1[N+](=O)[O-] | -30.1 | 
84 | Cc1ccc(NC(=O)COC(=O)CNC(=O)c2ccc(Cl)cc2Cl)cc1S(=O)(=O)N1CCOCC1 | 16.6 | 
85 | O=c1c2ccccc2nc2n1C(CSCc1ccccc1)CS2 (stereo not drawn) |  | 8.2 µM (active)
86 | CC(NC(=O)CN(C)S(=O)(=O)c1ccc(F)cc1)C1CC2CCC1C2 (stereo not drawn) | -15.7 | 
87 | CC(C)c1nc(SCC(=O)NC(=O)NC(C)(C)C)n[nH]1 | -1.92 | 
88 | CN(CCOc1ccccc1)C(=O)c1cc(COc2c(F)cccc2F)on1 | -21 | 
89 | CCCc1c(-c2ccccc2F)ncn1Cc1ccccc1OC |  | 1.3 µM (active)
90 | CCCCOc1ccc(NC(=O)[C@@H]2CCCN2C(=O)C2CCN(S(=O)(=O)c3ccc(C)cc3)CC2)cc1 | 13.9 | 
91 | CN(Cc1c(F)cccc1Cl)C(=O)COC(=O)Cn1cnc2ccccc2c1=O | 6.46 | 
92 | CC(CCn1cccn1)NC(=O)CCc1nnc(CCc2ccccc2)o1 (stereo not drawn) | 15.6 | 
93 | O=C(NC1CCN(C(=S)NCc2ccco2)CC1)c1ccc(F)cc1 | -14.3 | 
94 | CCN(CCCNC(=O)CSc1cc(=O)n(C)c2cc(Cl)ccc12)Cc1ccccc1 | -4.12 | 
95 | CSc1ccc(Cl)c(C(=O)OCC(=O)N2CCNC2=O)c1 | -1.63 | 
96 | O=C(CSc1nc(-c2ccco2)cc(C(F)(F)F)n1)N1CCc2ccccc2C1 | -27.6 | 
97 | CCOCc1nnc(NC(=O)CCS(=O)(=O)Cc2ccccc2)s1 |  | 9.2 µM (active)
98 | O=C(CN1CCN(S(=O)(=O)c2ccc(Cl)s2)CC1)NCc1ccc(Cl)cc1 | -21 | 
99 | CC12CCC(=O)N1C(C(=O)Nc1ccc(F)c(F)c1F)CS2 (stereo not drawn) | -3.07 | 
100 | COCCCNC(=O)c1c(NC(=O)c2cc(=O)c3cc(C)c(C)cc3o2)sc2c1CCCC2 | -17.6 | 
101 | CCCc1cc(=O)n2[nH]c(NCc3ccc(CC)cc3)nc2n1 | -1.57 | 
102 | O=C(O)C1CCCN1S(=O)(=O)c1ccc(Br)cc1 (stereo not drawn) | 6.77 | 
103 | O=C(NC(=S)NC1CCS(=O)(=O)C1)c1cccc([N+](=O)[O-])c1 (stereo not drawn) | -1.95 | 
